Reference: PubChem BioAssay (EPA / NIEHS)
Where “and” joins values, the source holds several entries; their conditions need not be identical. Equal entries are not always repeated. Inconclusive results are not listed. The source holds several records for some structures; these can differ, active in one and inactive in another. Calls of active or inactive are those of the source. The calls were made as follows: active = hit-call score of the fitted dose curve at least 0.9, where 1 is the maximum; inconclusive = response in the unintended direction; inactive = score below 0.9.

Each compound was assayed against mouse Estrogen Receptor alpha (Era), Esr1 (gene 13982) (UniProt P19785) (assay: NVS_NR_mERa: NovaScreen (NVS) Nuclear Receptor Binding Assay for mouse Estrogen Receptor alpha (Era) (AID 2283378);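 also: hit means loss of bound radioligand signal relative to DMSO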).
Sequence of mouse Estrogen Receptor alpha (Era), Esr1 (gene 13982) (P19785 whole entry, looked up): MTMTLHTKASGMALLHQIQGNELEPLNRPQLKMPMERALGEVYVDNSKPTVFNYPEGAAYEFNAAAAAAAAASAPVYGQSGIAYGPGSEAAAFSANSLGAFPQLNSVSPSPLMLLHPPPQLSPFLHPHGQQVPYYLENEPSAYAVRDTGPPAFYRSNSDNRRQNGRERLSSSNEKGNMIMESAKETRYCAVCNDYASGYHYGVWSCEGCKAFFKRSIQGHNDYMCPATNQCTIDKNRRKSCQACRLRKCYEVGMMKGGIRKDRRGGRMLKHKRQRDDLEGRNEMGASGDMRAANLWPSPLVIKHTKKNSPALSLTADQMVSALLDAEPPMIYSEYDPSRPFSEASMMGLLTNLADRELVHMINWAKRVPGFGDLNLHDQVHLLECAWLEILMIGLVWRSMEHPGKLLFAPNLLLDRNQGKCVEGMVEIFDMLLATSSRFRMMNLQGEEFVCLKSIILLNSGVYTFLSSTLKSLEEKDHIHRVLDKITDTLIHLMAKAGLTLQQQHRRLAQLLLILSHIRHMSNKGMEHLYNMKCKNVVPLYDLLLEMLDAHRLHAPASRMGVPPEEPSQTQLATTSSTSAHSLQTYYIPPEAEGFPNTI
Method in brief: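 Extracted mouse Era incubated with tritiated or iodinated radioligand plus test chemical, 18 h. Bound fraction separated on filters, counted by scintillation. DMSO = negative control/baseline; duplicate single-point at 25 uM, then concentration-response follow-up.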

**Q.** For `Oc1c(Cl)c(Cl)c(Cl)c(Cl)c1Cl`, which outcome is on record?
**A.** inactive

**Q.** For `CCC(=O)O[C@H]1CC[C@H]2[C@@H]3CCC4=CC(=O)CC[C@]4(C)[C@H]3CC[C@]12C`, which outcome is on record?
**A.** inactive

**Q.** `O=C(O)C(F)(F)C(F)(F)C(F)(F)C(F)(F)C(F)(F)C(F)(F)C(F)(F)C(F)(F)C(F)(F)F` was tested. Which outcome did it give?
**A.** inactive

**Q.** Which outcome does the source give for `C[C@]12CCC(=O)C=C1CC[C@@H]1[C@@H]2CC[C@@]2(C)[C@H]1CC[C@]2(C)O` here?
**A.** inactive

**Q.** Which outcome does the source give for `CCOC(=O)C(O)(c1ccc(Cl)cc1)c1ccc(Cl)cc1` here?
**A.** inactive

**Q.** For `Cc1cc(O)ccc1Cl`, which outcome is on record?
**A.** inactive

**Q.** `Cc1cc(-c2ccc(N)c(C)c2)ccc1N` was tested. Which AC50 did it give?
**A.** 0.999 µM (active)

**Q.** What about the outcome of the same compound?
**A.** inactive

**Q.** How did the outcome turn out when `ClC(Cl)=C(c1ccc(Cl)cc1)c1ccc(Cl)cc1` was run?
**A.** inactive

**Q.** How did the AC50 turn out when `CC(C)(c1ccccc1)c1ccc(O)cc1` was run?
**A.** 2.98 µM (active) and 11 µM (active)

**Q.** And the outcome?
**A.** inactive

**Q.** `Oc1ccc(Cl)cc1Cl` was tested. Which outcome did it give?
**A.** inactive

**Q.** `O=C(O)C(F)(F)C(F)(F)C(F)(F)C(F)(F)C(F)(F)C(F)(F)C(F)(F)C(F)(F)F` was tested. Which outcome did it give?
**A.** inactive

**Q.** For `CC(C)C(=O)OCC(C)(C)C(OC(=O)C(C)C)C(C)C` (stereo not given), which outcome is on record?
**A.** inactive

**Q.** `CC(C)(O)C(=O)Nc1ccc([N+](=O)[O-])c(C(F)(F)F)c1` was tested. Which AC50 did it give?
**A.** 2.7 µM (active)

**Q.** What about the outcome of the same compound?
**A.** inactive

**Q.** How did the AC50 turn out when `CCCCCCCCCC[N+](C)(C)CCCCCCCCCC` was run?
**A.** 5.55 µM (active)

**Q.** `CCCN(CCC)N=O` was tested. Which outcome did it give?
**A.** inactive

**Q.** `CCCCCCOC(=O)c1ccccc1C(=O)OCCCCCC` was tested. Which outcome did it give?
**A.** inactive

What follows are compounds tested against Agonist Androgen Response Element (ARE), AR (gene 367) (UniProt P10275) (assay: OT_AR_ARELUC_AG_1440: Odyssey Thera (OT) 24-hour CHO-K1 Luciferase Assay for Agonist Androgen Response Element (ARE) (AID 2283379)).
Sequence of Agonist Androgen Response Element (ARE), AR (gene 367) (P10275 whole entry, looked up): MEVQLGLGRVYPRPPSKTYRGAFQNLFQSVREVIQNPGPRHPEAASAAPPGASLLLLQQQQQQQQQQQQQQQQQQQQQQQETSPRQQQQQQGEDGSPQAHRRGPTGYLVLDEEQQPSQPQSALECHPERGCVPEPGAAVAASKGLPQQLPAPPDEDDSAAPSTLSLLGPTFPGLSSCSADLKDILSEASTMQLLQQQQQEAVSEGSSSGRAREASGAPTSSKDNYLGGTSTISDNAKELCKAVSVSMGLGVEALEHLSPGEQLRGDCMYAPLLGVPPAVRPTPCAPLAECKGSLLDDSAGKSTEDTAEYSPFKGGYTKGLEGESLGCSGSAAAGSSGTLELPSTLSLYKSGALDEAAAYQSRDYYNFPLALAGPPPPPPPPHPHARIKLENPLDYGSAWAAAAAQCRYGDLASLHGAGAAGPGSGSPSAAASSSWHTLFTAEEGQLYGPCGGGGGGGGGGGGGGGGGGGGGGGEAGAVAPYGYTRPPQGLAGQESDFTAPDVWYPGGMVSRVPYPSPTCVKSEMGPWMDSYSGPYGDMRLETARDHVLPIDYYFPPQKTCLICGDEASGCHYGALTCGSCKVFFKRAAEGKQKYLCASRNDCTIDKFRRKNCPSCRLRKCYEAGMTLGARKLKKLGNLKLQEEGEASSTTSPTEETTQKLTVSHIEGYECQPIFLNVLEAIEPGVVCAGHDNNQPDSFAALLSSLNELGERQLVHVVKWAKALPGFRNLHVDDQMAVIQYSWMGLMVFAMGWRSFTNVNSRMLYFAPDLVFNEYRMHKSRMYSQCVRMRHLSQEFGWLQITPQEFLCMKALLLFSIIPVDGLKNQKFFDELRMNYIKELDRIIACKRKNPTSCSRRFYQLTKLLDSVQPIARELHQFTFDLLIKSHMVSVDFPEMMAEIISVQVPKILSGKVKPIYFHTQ
Method in brief: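 Agonist mode, 24 h exposure in CHO-K1 ARE-luciferase cells; values reflect luminescence induction over vehicle.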

**Q.** How did the AC50 turn out when `CCC(=O)O[C@H]1CC[C@H]2[C@@H]3CCC4=CC(=O)CC[C@]4(C)[C@H]3CC[C@]12C` was run?
**A.** 3.34 nM (active) and 0.907 nM (active) and 1.93 nM (active)

**Q.** For `Cc1ccccc1CO[C@@H]1C[C@@]2(C(C)C)CC[C@]1(C)O2`, which outcome is on record?
**A.** inactive

**Q.** `CCOC(=O)C(O)(c1ccc(Cl)cc1)c1ccc(Cl)cc1` was tested. Which outcome did it give?
**A.** inactive

**Q.** Which AC50 does the source give for `O=C(N[C@H]1CN2CCC1CC2)c1cc2ccoc2cn1` here?
**A.** 71.8 µM (active)

**Q.** How did the outcome turn out when `CC1=C2C[C@H]3[C@@H](CC=C4C[C@@H](O)CC[C@@]43C)[C@@H]2CC[C@]12O[C@@H]1C[C@H](C)CN[C@H]1[C@H]2C` was run?
**A.** inactive

**Q.** `CC(C)(O)C(=O)Nc1ccc([N+](=O)[O-])c(C(F)(F)F)c1` was tested. Which outcome did it give?
**A.** inactive

These compounds were tested against Estrogen receptor beta (Homo sapiens) (UniProt Q92731) (assay: OT_ER_ERbERb_1440: Odyssey Thera (OT) 24-hour HEK293T Protein-Complementation Assay for Estrogen Receptor-beta/-beta Homodimer (AID 2283380);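 also: fluorescence gain from ER beta LBD homodimer complementation read by laser scanning cytometry; scored as signal increase over DMSO baseline for both agonists and antagonists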).
Sequence of Estrogen receptor beta (Homo sapiens) (Q92731 whole entry, looked up, the tested form may be a part): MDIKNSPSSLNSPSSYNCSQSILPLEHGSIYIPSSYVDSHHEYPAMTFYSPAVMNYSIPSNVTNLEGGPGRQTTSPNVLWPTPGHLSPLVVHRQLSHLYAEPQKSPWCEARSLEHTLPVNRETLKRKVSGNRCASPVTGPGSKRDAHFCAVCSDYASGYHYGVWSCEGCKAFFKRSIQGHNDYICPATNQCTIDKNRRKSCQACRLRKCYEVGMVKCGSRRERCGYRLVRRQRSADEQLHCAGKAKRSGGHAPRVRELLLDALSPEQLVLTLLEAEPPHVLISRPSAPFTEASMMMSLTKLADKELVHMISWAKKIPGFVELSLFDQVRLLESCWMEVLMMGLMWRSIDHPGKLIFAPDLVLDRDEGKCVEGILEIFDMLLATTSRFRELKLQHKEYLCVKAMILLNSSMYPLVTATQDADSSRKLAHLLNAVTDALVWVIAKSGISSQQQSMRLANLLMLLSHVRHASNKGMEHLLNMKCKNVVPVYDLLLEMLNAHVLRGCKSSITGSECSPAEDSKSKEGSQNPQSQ
Method in brief: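 Fluorescence increase, nuclear for agonists or whole-cell for antagonists, relative to DMSO vehicle, quantified by laser scanning cytometer after fixation and Draq5 staining. Readout from 24 h treatment of HEK293T cells carrying complementation-paired ER beta LBD (aa 310-547).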

**Q.** How did the outcome turn out when `Cc1cc2c3c(c1)C(c1ccccc1)=N[C@@H](NC(=O)c1ccncc1)C(=O)N3CC2` was run?
**A.** inactive

**Q.** Which outcome does the source give for `OCC(O)CO` here?
**A.** inactive

**Q.** For `CCC(=O)O[C@H]1CC[C@H]2[C@@H]3CCC4=CC(=O)CC[C@]4(C)[C@H]3CC[C@]12C`, which AC50 is on record?
**A.** 12.7 µM (active) and 3.36 µM (active) and 12.8 µM (active)

**Q.** And the outcome?
**A.** inactive

**Q.** How did the outcome turn out when `C[C@]12CCC(=O)C=C1CC[C@@H]1[C@@H]2CC[C@]2(C)C(=O)CC[C@@H]12` was run?
**A.** inactive

**Q.** Which outcome does the source give for `c1ccc(-c2ccccc2)cc1` here?
**A.** inactive

**Q.** With `COc1ccc(O)c(C(C)(C)C)c1` as the compound, how does the AC50 read?
**A.** 57.3 µM (active)

**Q.** For `CCOC(=O)C(O)(c1ccc(Cl)cc1)c1ccc(Cl)cc1`, which outcome is on record?
**A.** inactive

**Q.** How did the AC50 turn out when `Cc1cc(O)ccc1Cl` was run?
**A.** 52.5 µM (active)

**Q.** For `Nc1ccc(-c2ccc(N)cc2)cc1`, which outcome is on record?
**A.** inactive

**Q.** For `Cc1ccc(O)c(C)c1`, which outcome is on record?
**A.** inactive

**Q.** `CC(C)(c1ccccc1)c1ccc(O)cc1` was tested. Which AC50 did it give?
**A.** 2 µM (active) and 11.9 µM (active) and 2.17 µM (active)

**Q.** `Oc1ccc(Cl)cc1Cl` was tested. Which outcome did it give?
**A.** inactive

**Q.** How did the outcome turn out when `O=C(N[C@H]1CN2CCC1CC2)c1cc2ccoc2cn1` was run?
**A.** inactive

**Q.** With `O=C(O)C(F)(F)C(F)(F)C(F)(F)C(F)(F)C(F)(F)C(F)(F)C(F)(F)C(F)(F)F` as the compound, how does the outcome read?
**A.** inactive

**Q.** Which outcome does the source give for `CC#Cc1cc(C)nc(Nc2ccccc2)n1` here?
**A.** inactive

**Q.** `CC(C)C(=O)OCC(C)(C)C(OC(=O)C(C)C)C(C)C` (stereo not given) was tested. Which outcome did it give?
**A.** inactive

**Q.** `CC(C)(O)C(=O)Nc1ccc([N+](=O)[O-])c(C(F)(F)F)c1` was tested. Which outcome did it give?
**A.** inactive

**Q.** How did the outcome turn out when `Nn1cnnc1` was run?
**A.** inactive

**Q.** Which outcome does the source give for `CCCN(CCC)N=O` here?
**A.** inactive
